# ChEMBL document CHEMBL3988442, “University of Dundee, Small-Polar-MMV Screening Library” (2021)
# In all, about 66,000 compounds went through this assay and about 960 (1.5%) showed an effect of 50% or more. This excerpt belongs to a sample that is enriched for strong results.
# Test system: Trypanosoma brucei
# Experiment: Trypanosoma brucei 72 hour study
# Format: functional, organism-based
# Design: scale not given: in the data most compounds retested in dose-response had high values
compound,measurement,setting,value
O=C(c1cccc(Cn2ccnc2)c1)N1CCCC(n2cccn2)C1 (stereo not given),Percent Effect,"30.3 µM, […]",2.699%
Cc1nc(COc2ccc(CNCC3CN(C)CCO3)cc2)cs1 (stereo not given),Percent Effect,"30.3 µM, […]",-2.349%
Cc1nc(CNCC2CN(C)CCO2)cs1 (stereo not given),Percent Effect,"30.3 µM, […]",3.844%
CCN1CCOC(CNCc2ccc(OCc3ccccn3)cc2)C1 (stereo not given),Percent Effect,10 µM,-32.81%
CN1CCOC(CNCc2ccc(OCc3ccccn3)cc2)C1 (stereo not given),Percent Effect,"30.3 µM, […]",56.06%
same,Percent Effect,"10 mM, 10 mM as filed; unlikely as a test dose",-23.3%
CN1CCOC(CNCc2cccc(OCc3ccccn3)c2)C1 (stereo not given),Percent Effect,"30 µM, 30.03 µM",-14.98%
Cc1ccc(OCc2nc(CNCC3CN(C)CCO3)cs2)cc1 (stereo not given),Percent Effect,10 µM,77.03%
Cc1ccc(S(=O)(=O)NCC(C)(C)N)c(F)c1.Cl,Percent Effect,"30 µM, 30.03 µM",-16.31%
Cc1cc(Oc2ccccc2F)nc(C2CCCCN2)n1.Cl.Cl (stereo not given),Percent Effect,"30.3 µM, […]",-25.86%
Cc1nn(C)c(N(C)C)c1CNC1CCc2c(Cl)cccc21.Cl (stereo not given),Percent Effect,"30.3 µM, […]",17.67%
CN(Cc1cn2c(n1)CN(C(=O)CC1CC1)CC2)Cc1ccco1.O=C(O)C(F)(F)F,Percent Effect,"30 µM, 30.03 µM",13.03%
Cc1cnc(NC(=O)c2ccc(C3CCCN3CC(C)C)s2)s1 (stereo not given),Percent Effect,"30.3 µM, […]",0.4974%
CC(C)CN1CCCC1c1ccc(C(=O)Nc2cccnc2)s1 (stereo not given),Percent Effect,"30.3 µM, […]",100.5%
CC(C)CN1CCCC1c1ccc(C(=O)Nc2cn(C)nn2)s1 (stereo not given),Percent Effect,"30.3 µM, […]",0.1891%
CC(C)CN1CCCC1c1ccc(C(=O)Nc2cc[nH]n2)s1 (stereo not given),Percent Effect,"30.3 µM, […]",23.5%
CCc1nnc(NC(=O)c2ccc(C3CCCN3CC(C)C)s2)s1 (stereo not given),Percent Effect,"30.3 µM, […]",-0.9926%
CC(C)CN1CCCC1c1ccc(C(=O)Nc2ccc3[nH]nnc3c2)s1 (stereo not given),Percent Effect,"30.3 µM, […]",85.03%
COCCN(C)C[C@@H]1CN(C(=O)c2ccc3c(c2)OCO3)C[C@@H]1CO,Percent Effect,"30 µM, 30.03 µM",-13.62%
CC(C)Cc1nc(OCC(N)=O)c(C#N)c2c1CCCC2,Percent Effect,"30 µM, 30.03 µM",-29.84%
CCS(=O)(=O)N1CCN(Cc2ccncc2)c2nc(C)ccc2C1.O=C(O)C(F)(F)F.O=C(O)C(F)(F)F,Percent Effect,"30 µM, 30.03 µM",13.64%
COc1cccc2c1OCC(C(=O)NCc1nc3c(s1)CCCC3)C2 (stereo not given),Percent Effect,"30 µM, 30.03 µM",60.51%
COc1ccc2c(c1)OCC(C(=O)NCc1nc3c(s1)CCCC3)C2 (stereo not given),Percent Effect,"30 µM, 30.03 µM",-46.37%
COc1cccc2c1OCC(C(=O)NCCc1nc3c(s1)CCC3)C2 (stereo not given),Percent Effect,"30 µM, 30.03 µM",-23.46%
Cc1ccc2c(c1)C(NC(=O)N(C)C)CC21CCN(C(C)C)CC1.O=C(O)C(F)(F)F (stereo not given),Percent Effect,"30.3 µM, […]",-8.347%
COCCN1CCC2(CC1)CC(NC(=O)C(C)C)c1ccccc1O2.O=C(O)C(F)(F)F (stereo not given),Percent Effect,"30.3 µM, […]",3.771%
CC(NCc1ccc(OCC(N)=O)cc1)c1ccc(Cl)cc1.Cl (stereo not given),Percent Effect,"30.3 µM, […]",-11.6%
CC(NCc1ccc(OCC(N)=O)cc1)c1ccc(Cl)c(Cl)c1.Cl (stereo not given),Percent Effect,"30.3 µM, […]",16.7%
CC(NCc1ccc(OCC(N)=O)cc1)c1ccc2c(c1)CCCC2 (stereo not given),Percent Effect,"30.3 µM, […]",58.39%
O=C(O)C(F)(F)F.O=C(O)C(F)(F)F.O=C(O)C(F)(F)F.c1ccc(CN2CCc3nnc(COc4ccccn4)n3CC2)nc1,Percent Effect,"30 µM, 30.03 µM",1.272%
Cc1ccc(CN2CCn3c(C(=O)N(C)C)cnc3C2)s1.O=C(O)C(F)(F)F,Percent Effect,"30 µM, 30.03 µM",-2.366%
CCCn1c(C)c(CC(=O)N[C@H](C)C(=O)OC)c2c1CC(C)(C)CC2=O,Percent Effect,"30 µM, 30.03 µM",85.29%
CCCn1c(C)c(CC(=O)NC(C)CO)c2c1CC(C)(C)CC2=O (stereo not given),Percent Effect,"30 µM, 30.03 µM",-12.97%
CCCn1c(C)c(CC(=O)NC)c2c1CC(C)(C)CC2=O,Percent Effect,"30 µM, 30.03 µM",24.04%
Nc1cc(N2CCOCC(Cc3ccc4[nH]ccc4c3)C2)ncn1 (stereo not given),Percent Effect,"30.3 µM, […]",67.68%
c1cc(N2CCOCC(Cc3ccc4[nH]ccc4c3)C2)ncn1 (stereo not given),Percent Effect,"30.3 µM, […]",-4.218%
Cc1cc(N2CCOCC(Cc3ccc4[nH]ccc4c3)C2)ncn1 (stereo not given),Percent Effect,"30.3 µM, […]",12.74%
O=C(CC1CC2(CCN(CC3CC3)CC2)Oc2ccccc21)NC1CC1.O=C(O)C(F)(F)F (stereo not given),Percent Effect,"30.3 µM, […]",11.6%
CCC[C@H]1CN(S(=O)(=O)N(C)Cc2ccccc2)C[C@@H]1N,Percent Effect,"30 µM, 30.03 µM",8.364%
CCOCc1ccccc1NC(=O)NC1CCN(CC(F)(F)F)C1 (stereo not given),Percent Effect,"30.3 µM, […]",8.993%
CCOCc1ccccc1NC(=O)NC1CCN(c2ccccc2)C1 (stereo not given),Percent Effect,"30.3 µM, […]",12.17%
CCOCc1ccccc1NC(=O)NC1CCN(C2CCCC2)C1 (stereo not given),Percent Effect,"30.3 µM, […]",99.06%
CN1CCCC(c2ccnc(C(=O)NCC3CC3)c2)C1 (stereo not given),Percent Effect,"30.3 µM, […]",-15.86%
Cn1cc(CN2CCCC3(CCCCN3S(C)(=O)=O)C2)cn1.O=C(O)C(F)(F)F (stereo not given),Percent Effect,"30 µM, 30.03 µM",-25.71%
COCC(=O)N1Cc2c(-c3cccc(C)c3)nc(N)nc2C1C (stereo not given),Percent Effect,"30.3 µM, […]",-11.02%
Cc1cccc(-c2nc(N)nc3c2CN(C(=O)c2ccncn2)C3C)c1 (stereo not given),Percent Effect,"30.3 µM, […]",-0.8654%
Cc1cccc(-c2nc(N)nc3c2CN(C(=O)c2cc(C)n[nH]2)C3C)c1 (stereo not given),Percent Effect,"30.3 µM, […]",90.24%
COCCNc1nc2c(c(NCCc3cccs3)n1)CCNCC2,Percent Effect,"30 µM, 30.03 µM",-24.48%
Cc1ccc(CCNc2nc(-c3ccncc3)nc3c2CCNCC3)o1,Percent Effect,"30.3 µM, […]",-212%
c1csc(CCNc2nc(-c3ccncc3)nc3c2CCNCC3)c1,Percent Effect,"30.3 µM, […]",104%
O=C(C1CCC1)N1CCO[C@H]2[C@H](OCCCn3cccn3)CC[C@@H]21.O=C(O)C(F)(F)F,Percent Effect,"30.3 µM, […]",-14.88%
CC(C)c1nnsc1CN1CCc2[nH]nc(-c3ccc(Cl)cc3)c2C1,Percent Effect,"30.3 µM, […]",100.2%
CCc1nc(C)sc1CN1CCc2[nH]nc(-c3ccc(F)c(F)c3)c2C1,Percent Effect,"30.3 µM, […]",9.305%
CC(C)c1nnsc1CN1CCc2[nH]nc(-c3ccc(F)c(F)c3)c2C1,Percent Effect,"30.3 µM, […]",8.442%
Cn1nc(N2CCCC(C(=O)Nc3nc4ccccc4s3)C2)ccc1=O (stereo not given),Percent Effect,"30 µM, 30.03 µM",-10.15%
Cc1nc(COC[C@@H]2CCC[C@@]23CN(C)CCO3)cs1.O=C(O)C(F)(F)F,Percent Effect,"30 µM, 30.03 µM",42.28%
CCc1nnsc1C(=O)NC1CCN(CCOc2ccc(Br)cc2)CC1,Percent Effect,"30.3 µM, […]",50.82%
Cc1nc(C(=O)NC2CCN(CCOc3ccc(Br)cc3)CC2)cs1,Percent Effect,"30.3 µM, […]",34.31%
Cc1ncc(C(=O)NC2CCN(CCOc3ccc(Br)cc3)CC2)s1,Percent Effect,"30.3 µM, […]",9.7%
CN(C)CC1CN(C(=O)Cc2ccccc2)Cc2nccn2C1.O=C(O)C(F)(F)F (stereo not given),Percent Effect,"30 µM, 30.03 µM",-30.18%
CC(=O)N1CCC2(CCN(C(=O)c3ccc(Cl)c(C(F)(F)F)c3)C2)C1 (stereo not given),Percent Effect,"30 µM, 30.03 µM",28.83%
NC(=O)C1CCCN1Cc1cccc(NC(=O)c2cc(Cl)cc(Cl)c2)c1 (stereo not given),Percent Effect,"30 µM, 30.03 µM",26.87%
NC(=O)C1CCN(Cc2cccc(NC(=O)c3ccsc3)c2)CC1,Percent Effect,"30 µM, 30.03 µM",50.19%
NC(=O)C1CCCN1Cc1cccc(NC(=O)c2ccsc2)c1 (stereo not given),Percent Effect,"30 µM, 30.03 µM",12.83%
O=C(c1cc(C2CCCCN2CCO)n[nH]1)N1CCOCC1.O=CO (stereo not given),Percent Effect,"30.3 µM, […]",-18.9%
CC(C)c1cc(C(=O)N2CCc3nc(C4CCCN4)ncc3C2)cs1.Cl (stereo not given),Percent Effect,"30.3 µM, […]",-27.95%
CCN(CC)Cc1ccc(C(=O)N2CCCC2c2cnn(C)c2)o1 (stereo not given),Percent Effect,10 µM,2.271%
CNC(=O)CN(C)Cc1ccc(F)cc1Cl,Percent Effect,"30 µM, 30.03 µM",-10.17%
CN(CC(=O)Nc1ccccc1C(=O)NC1CC1)Cc1ccccc1Cl,Percent Effect,"30 µM, 30.03 µM",-3.79%
CCOc1ccccc1NC(=O)NCc1ccoc1,Percent Effect,"30 µM, 30.03 µM",-38.02%
CCOc1ccccc1NC(=O)CN(C)Cc1ccccc1Cl,Percent Effect,"30 µM, 30.03 µM",104.4%
CCOc1cccc(CNc2ccccc2Cl)c1O,Percent Effect,"30 µM, 30.03 µM",-19.48%
CCOC(=O)c1ccccc1NC(=O)CN(C)Cc1ccccc1Cl.O=C(O)C(=O)O,Percent Effect,"30 µM, 30.03 µM",103.8%
O=C(NCCc1cccs1)[C@H]1CO[C@H]2CCN(CC3CC3)C[C@H]2C1.O=C(O)C(F)(F)F,Percent Effect,"30.3 µM, […]",-52.96%
CN(CC(=O)c1ccc2[nH]c(=O)[nH]c2c1)Cc1ccc2c(c1)OCO2,Percent Effect,"30.3 µM, […]",2.207%
CCOCC(O)CN1CCN(C(=O)c2ccc(N(C)C)nn2)CC1 (stereo not given),Percent Effect,"30.3 µM, […]",-26.53%
same,Percent Effect,"10 mM, 10 mM as filed; unlikely as a test dose",-123.6%
Cc1noc(NC(=O)c2ccc(Br)cc2)n1,Percent Effect,"30 µM, 30.03 µM",95.54%
Cc1noc(NC(=O)c2cccc(Br)c2)n1,Percent Effect,"30.3 µM, […]",69.68%
Cc1noc(NC(=O)c2ccc(C#N)cc2)n1,Percent Effect,"30.3 µM, […]",-1.812%
Cc1noc(NC(=O)c2ccc(C)c(F)c2)n1,Percent Effect,"30 µM, 30.03 µM",65.47%
Cc1ccc(C(=O)Nc2nc(C)no2)cc1,Percent Effect,"30.3 µM, […]",24.35%
Cc1noc(NC(=O)c2ccccc2)n1,Percent Effect,"30.3 µM, […]",22.26%
COc1cc(C(=O)Nc2nc(C)no2)cc(OC)c1Br,Percent Effect,10 µM,-27.84%
COc1cc(C(=O)Nc2nc(C)no2)ccc1C,Percent Effect,"30 µM, 30.03 µM",38.15%
Cc1noc(NC(=O)CCNC(=O)c2ccc(Br)cc2)n1,Percent Effect,"30.3 µM, […]",-27.06%
Cc1noc(NC(=O)c2ccc(F)cc2)n1,Percent Effect,"30.3 µM, […]",23.19%
Cc1noc(NC(=O)c2ccc(OC(F)(F)F)cc2)n1,Percent Effect,"30 µM, 30.03 µM",107.1%
COc1cc(C(=O)Nc2nc(C)no2)ccc1OC(F)F,Percent Effect,10 µM,-60.85%
CN1CCc2c(C#N)c(NCCCN3CCOCC3)n3cnnc3c2C1.Cl.Cl,Percent Effect,"30 µM, 30.03 µM",29.08%
CCOc1ccccc1CN1CCc2nc3ccsc3c(=O)n2CC1.Cl,Percent Effect,"30.3 µM, […]",-5.491%
CCOC1COC2(CCN(Cc3ccc(C)c(C)c3)CC2)C1.O=C(O)C(F)(F)F (stereo not given),Percent Effect,"30.3 µM, […]",17.79%
COc1ccc(NS(=O)(=O)c2cnc(NC(C)=O)s2)cc1,Percent Effect,"30.3 µM, […]",-9.359%
CN(Cc1cccnc1)[C@@H]1CN(Cc2cnn(C)c2)[C@@H]2CCCO[C@H]12.O=C(O)C(F)(F)F.O=C(O)C(F)(F)F.O=C(O)C(F)(F)F.O=C(O)C(F)(F)F,Percent Effect,"30.3 µM, […]",-6.057%
N#Cc1ccc(CNC(=O)C2=NN(c3ccccc3)C(=O)CN2)cc1,Percent Effect,"30 µM, 30.03 µM",-22.79%
O=C(Nc1cccnc1)C1=NN(c2ccccc2)C(=O)CN1,Percent Effect,10 µM,-65.06%
O=C(NCc1cccnc1)C1=NN(c2ccccc2)C(=O)CN1,Percent Effect,"30 µM, 30.03 µM",71.31%
CC(C)(C)CN1CCN(CC2CC2)C(CCO)C1 (stereo not given),Percent Effect,"30 µM, 30.03 µM",-40.11%
O=C(Nc1ccccn1)C1(n2cnnn2)CCCCC1,Percent Effect,"30 µM, 30.03 µM",-28.83%
O=C(O)C(F)(F)F.O=C1N(Cc2ccncc2)CCC12CCCN(c1ncc(F)cn1)C2 (stereo not given),Percent Effect,"30.3 µM, […]",-38.62%
